Laboratory results reported in PubChem BioAssay (NCI).
Compounds without any hit were thinned out: in the full panel of roughly 79,000, 15% have a hit. Rule as the data show it: active = growth inhibition above about 70%; inactive = the rest.

How the values were obtained:
[1] = NCI Yeast Anticancer Drug Screen. Data for the rad52 strain (AID 147);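 also: 0% = growth of vehicle-treated control cultures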; conditions: S. cerevisiae rad52 mutant growth inhibition, hits give high values
In short: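 Genetically altered yeast (DNA damage repair defect) treated with compound; inhibition calculated relative to vehicle.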

[2] = NCI Yeast Anticancer Drug Screen. Data for the wt1 strain (AID 149);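 also: 0% = growth of vehicle-treated wt1 cultures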; conditions: S. cerevisiae wt1 strain (SPY 50644) growth inhibition, hits give high values
In short: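 Yeast wt1 strain exposed to compounds; growth inhibition measured relative to vehicle-treated controls.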

[3] = NCI Yeast Anticancer Drug Screen. Data for the rad50EPP+ strain (AID 151);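 also: 0% = growth of vehicle-treated control cultures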; conditions: S. cerevisiae rad50 mutant strain, hits give high values
In short: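 Strain rad50EPP+; compound exposure; % growth inhibition vs vehicle.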

[4] = NCI Yeast Anticancer Drug Screen. Data for the mgt1 strain (AID 153); conditions: S. cerevisiae mgt1 mutant growth inhibition, hits give high values
In short: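 Read-out: yeast growth inhibition vs vehicle control. Strain mgt1, drawn from a panel altered in DNA damage repair or cell cycle control.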

[5] = NCI Yeast Anticancer Drug Screen. Data for the rad50 strain (AID 155);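 also: 0% = growth of vehicle-only cultures of the same strain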; conditions: S. cerevisiae rad50 strain growth inhibition, hits give high values
In short: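 Yeast carrying a defined DNA repair defect were exposed to test compounds, and growth was compared with vehicle-treated controls to give percent inhibition.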

[6] = NCI Yeast Anticancer Drug Screen. Data for the mec2-1 strain (AID 157); conditions: S. cerevisiae mec2-1 strain, hits give high values
In short: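 Cells of the genetically defined mec2-1 yeast strain are incubated with test compound. Inhibition of growth is calculated against vehicle-treated controls.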

[7] = NCI Yeast Anticancer Drug Screen. Data for the sgs1 mgt1 strain (AID 161);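 also: 0% = growth of cultures given vehicle only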; conditions: S. cerevisiae sgs1 mgt1 strain, hits give high values
In short: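 Read-out: growth inhibition vs vehicle controls. Cells: mutant yeast strain deficient in DNA damage repair.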

[8] = NCI Yeast Anticancer Drug Screen. Data for the CLN2oe strain (AID 163);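 also: 0% = growth of vehicle-only control cultures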; conditions: S. cerevisiae CLN2oe strain, hits give high values
In short: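 Strain altered in cell-cycle control, incubated with compound; growth compared to solvent-treated controls.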

[9] = NCI Yeast Anticancer Drug Screen. Data for the cln2 rad14 strain (AID 165);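 also: 0% = growth equal to vehicle treated cultures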; conditions: S. cerevisiae cln2 rad14 strain, hits give high values
In short: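 The screen exposed genetically defined yeast (cln2 rad14) to test compounds and scored growth inhibition relative to vehicle-treated controls.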

[10] = NCI Yeast Anticancer Drug Screen. Data for the bub3 strain (AID 167); conditions: S. cerevisiae bub3 mutant strain, hits give high values
In short: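 Compounds were applied to a genetically altered yeast strain carrying a cell-cycle control defect. Growth inhibition was scored against vehicle-treated controls.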

[11] = NCI Yeast Anticancer Drug Screen. Data for the wt2 strain (AID 169);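 also: 0% = growth of vehicle-treated yeast cultures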; conditions: S. cerevisiae wt2 strain growth inhibition, hits give high values
In short: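 Steps: yeast strain treated with compound; growth recorded; inhibition calculated relative to cultures given vehicle alone.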

[12] = NCI Yeast Anticancer Drug Screen. Data for the mlh1 strain (AID 171);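 also: 0% = growth of vehicle-treated control cultures of the same strain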; conditions: S. cerevisiae mlh1 strain growth inhibition, hits give high values
In short: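 Yeast screen: mutant strain plus compound, growth scored against vehicle control wells.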

[13] = NCI Yeast Anticancer Drug Screen. Data for the sgs1 strain (AID 173);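 also: 0% = growth of vehicle-only control cultures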; conditions: S. cerevisiae sgs1 mutant, hits give high values
In short: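 Inhibition of yeast growth served as the measure. The mutant strain was treated with each compound, and growth was normalised to cultures receiving vehicle alone.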

[14] = NCI Yeast Anticancer Drug Screen. Data for the mlh1 rad18 strain (AID 175); conditions: S. cerevisiae mlh1 rad18 strain growth inhibition, hits give high values
In short: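 Compound-treated yeast growth, normalised to vehicle controls. Strain bears defined DNA repair mutations.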

[15] = NCI Yeast Anticancer Drug Screen. Data for the rad18 strain (AID 177); conditions: S. cerevisiae rad18 mutant growth inhibition, hits give high values
In short: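 Inhibition values reflect reduced yeast growth compared with vehicle-treated controls, using a strain engineered with a DNA damage repair defect.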

[16] = at 5.0 µM (retest, dose inferred, filed as 0.5)
[17] = at 50.0 µM (retest, dose inferred, filed as 5.0)

Measured: growth inhibition

CCCC/C([O-])=C1/C(=O)N(c2ccccc2)N=C1C.CCCC/C([O-])=C1/C(=O)N(c2ccccc2)N=C1C.[Cu+2]
inactive: [1]; at 1.2 µM 1% | [1]; at 3.7 µM 2% | [1]; at 11.0 µM 2% | [1]; at 33.0 µM 1% | [1]; at 100.0 µM -2% | [2]; at 1.2 µM 0% | [2]; at 3.7 µM -1% | [2]; at 11.0 µM -2% | [2]; at 33.0 µM -2% | [2]; at 100.0 µM -3% | [3]; at 1.2 µM -1% | [3]; at 3.7 µM 0% | [3]; at 11.0 µM -1% | [3]; at 33.0 µM -2% | [3]; at 100.0 µM 0% | [4]; at 1.2 µM -2% | [4]; at 3.7 µM -1% | [4]; at 11.0 µM 0% | [4]; at 33.0 µM 0% | [4]; at 100.0 µM -5% | [5]; at 1.2 µM 1% | [5]; at 3.7 µM 2% | [5]; [16] 28% | [5]; at 11.0 µM 2% | [5]; at 33.0 µM 1% | [5]; [17] 48% | [5]; at 50.0 µM -7.7% | [5]; at 100.0 µM 0% | [6]; at 1.2 µM -3% | [6]; at 3.7 µM -3% | [6]; [16] 10% | [6]; at 11.0 µM -6% | [6]; at 33.0 µM 1% | [6]; [17] 29% | [6]; at 50.0 µM -6.8% | [6]; at 100.0 µM -6% | [7]; [16] -2% | [7]; [17] 42% | [7]; at 50.0 µM -13.3% | [8]; at 1.2 µM -4% | [8]; at 3.7 µM -2% | [8]; at 11.0 µM 7% | [8]; at 33.0 µM 0% | [8]; at 100.0 µM 3% | [9]; [16] 27% | [9]; [17] 44% | [9]; at 50.0 µM 32.3% | [10]; at 1.2 µM -1% | [10]; at 3.7 µM -1% | [10]; [16] 26% | [10]; at 11.0 µM -4% | [10]; at 33.0 µM -2% | [10]; [17] 48% | [10]; at 50.0 µM -1% | [10]; at 100.0 µM -5% | [11]; at 1.2 µM 0% | [11]; at 3.7 µM 0% | [11]; at 11.0 µM -1% | [11]; at 33.0 µM -2% | [11]; at 100.0 µM -3% | [12]; at 1.2 µM 0% | [12]; at 3.7 µM -3% | [12]; at 11.0 µM -2% | [12]; at 33.0 µM -3% | [12]; at 100.0 µM -2% | [13]; at 1.2 µM 0% | [13]; at 3.7 µM -1% | [13]; at 11.0 µM -2% | [13]; at 33.0 µM -1% | [13]; at 100.0 µM -1% | [14]; [16] 6% | [14]; [17] 8% | [14]; at 50.0 µM -20.8% | [15]; at 1.2 µM -3% | [15]; at 3.7 µM -4% | [15]; at 11.0 µM -1% | [15]; at 33.0 µM -5% | [15]; at 100.0 µM -3%
